Values joined by “and” are separate entries in the source; they are usually repeats but may differ in a detail not shown here. Equal values may be shown once. About 610 (9.5%) of roughly 6,400 compounds were called active. No stated cut-off is given here; in the data, active means activity change below about -70%; inconclusive means no clear call, values can overlap the other calls; inactive means above that. The list comes from a sample in which actives are over-represented; it also holds similar structures and randomly drawn compounds. More than one record can exist for a structure, and the calls need not agree. *1 amine or outer side, *2 acyl side, *3 side chain or, on linkers, in order; H or OH if unused. Where a SMILES comes first, the peptide text is derived from it. Side-chain parts run from the residue outwards. [ ]: non-standard residue; d: D form. The star is where a group is joined. Ethylenediamine = C(CN[*:2])N[*:1]; Hyp = O=C(O)[C@@H]1C[C@@H](O)CN1; Phg = N[C@H](C(=O)O)c1ccccc1; CO = O=C([*:1])[*:2]; Bn = c1ccc(C*)cc1

The nature of the test: T. gondii ME49Luc in HeLa cells, luciferase assay, 72 h, no IFN-y (AID 1259421). Conditions: stronger effect = lower value, concentration not given here.
Turning to `COC(=O)NC(C)CNc1nccc(-c2cn(C(C)C)nc2-c2cc(Cl)cc(NS(C)(=O)=O)c2F)n1` (stereo unspecified), the activity change, negative = inhibition is -71.5% (active). `COC(=O)C[C@H]1C(C)(C)[C@@H](O)[C@@H]2CC3=C4CC(O)O[C@@H](c5ccoc5)[C@]4(C)CCC3[C@@]1(C)C2=O` (stereo partly specified): the activity change, negative = inhibition is -4.18% (inactive). As to `C=CC(=O)Nc1ccc2ncnc(Nc3cccc(Br)c3)c2c1`, the activity change, negative = inhibition is -18.1% (inactive). With `Cc1ccc(/C=C2\CNC/C(=C\c3ccc(C)cc3)C2=O)cc1`, the activity change, negative = inhibition was -83.2% (active). As for `CC(C)(C)NCC(O)COc1ccc(NC(=O)NC2CCCCC2)cc1` (stereo unspecified), the activity change, negative = inhibition is 3.16% (inactive). For the compound `CCN(CC)Cc1ccc2cc(COC(=O)Nc3ccc(C(=O)NO)cc3)ccc2c1`, the activity change, negative = inhibition was -81.2% (active).

As to `C[C@H]1O[C@H](O[C@H]2[C@H](O)[C@@H](O)[C@@H](O[C@H]3[C@H](O)[C@@H](O)[C@H](O)O[C@@H]3CO)O[C@@H]2CO)[C@H](O)[C@@H](O)[C@@H]1N[C@H]1C=C(CO)[C@@H](O)[C@H](O)[C@H]1O`, the activity change, negative = inhibition was 8.26% (inactive). Next, `COc1cc(O)c2c(=O)c(OC)c(-c3ccc(OC)c(OC)c3)oc2c1`: 3.09% (inactive); `NC(=S)N=Nc1ccc(NN=C(N)N)cc1`: 5.33% (inactive); `CC(=O)O[C@]1(C(C)=O)CCC2C3C[C@H](C)C4=CC(=O)CC[C@]4(C)C3CC[C@@]21C` (stereo partly specified): 15% (inactive). In the case of `C=C1C(=O)O[C@H]2[C@H]1CC/C(C)=C\CC[C@@]1(C)O[C@@H]21`, the activity change, negative = inhibition is 7.41% (inactive). On to `O=C(Nc1cc(C(F)(F)F)cc(C(F)(F)F)c1)c1cc(Cl)ccc1O`, for which the activity change, negative = inhibition was -83.9% (active).

For `CN(C)Cc1ccc(S(=O)(=O)n2ccc(/C=C/C(=O)NO)c2)cc1`, the activity change, negative = inhibition was -84.8% (active). For `Cc1oc(=O)oc1COC(=O)C1=C([C@H]2CCCO2)S[C@@H]2[C@@H]([C@@H](C)O)C(=O)N12`, the activity change, negative = inhibition was 16.9% (inactive). As for `CCN(CC)c1ccc(C(=C2C=CC(=[N+](CC)CC)C=C2)c2ccccc2)cc1`, the activity change, negative = inhibition was -79.9% (active). With `CC(C)(C)c1[nH]cnc1/C=c1\[nH]c(=O)/c(=C/c2ccccc2)[nH]c1=O` the figure was -85.5% (active); with `C[C@@]1(O)[C@H](O)[C@@H](CO)O[C@H]1n1cnc2c(NC3CCCC3)nc(Cl)nc21`, 14.8% (inactive).

For `CC(C)OC(=O)c1cn(Cc2c(F)cccc2F)c2sc(-c3ccc(NC(=O)C(C)C)cc3)c(CN(C)Cc3ccccc3)c2c1=O`, the activity change, negative = inhibition was -80.6% (active). With `CC1CN(CCCn2c3ccccc3c3ccccc32)CC(C)N1` (stereo unspecified) the figure was -30.6% (inactive).

In the case of `CCCCC[C@H](O)/C=C/[C@@H]1[C@H]2C/C(=C/CCCC(=O)O)O[C@H]2C[C@H]1O`, the activity change, negative = inhibition is 13.9% (inactive).

For the compound `Cc1nc2ccccc2n1Cc1ccc(Cl)cc1`, the activity change, negative = inhibition was -8.55% (inactive). With `OCCN1CCN(CC/C=C2/c3ccccc3Sc3ccc(Cl)cc32)CC1` the figure was -82.3% (active); with `O=S(=O)(O)c1ccc(-c2c3nc(c(-c4ccc(S(=O)(=O)O)cc4)c4ccc([nH]4)c(-c4ccc(S(=O)(=O)O)cc4)c4nc(c(-c5ccc(S(=O)(=O)O)cc5)c5ccc2[nH]5)C=C4)C=C3)cc1`, -0.332% (inactive); with `C=C1C2CC[C@@]3(C)[C@H](c4ccoc4)OC(=O)C[C@]13O[C@H]1CC(=O)C(C)(C)[C@H](C(O)C(=O)OC)[C@@]21C` (stereo partly specified), -2.51% (inactive). In the case of `Cc1c(C)c2c(c(C)c1OC(=O)CCC(=O)O)CC[C@@](C)(CCC[C@H](C)CCC[C@H](C)CCCC(C)C)O2`, the activity change, negative = inhibition is 19.4% (inactive). Consider `Cc1cc(-c2ccc(CC(=O)Nc3ccc(-c4cccnc4)cc3)cc2)ccn1`, for which the activity change, negative = inhibition was 6.98% (inactive). Turning to `CCCC(=O)Nc1ncnc2c1ncn2C1OC2COP(=O)(O)OC2C1OC(=O)CCC` (stereo unspecified), the activity change, negative = inhibition was 6.24% (inactive). Turning to `Cc1ccc(F)c(NC(=O)Nc2ccc(-c3cccc4[nH]nc(N)c34)cc2)c1`, the activity change, negative = inhibition was -78.3% (active). As to `Cc1nnsc1C(=O)Nc1ccc(-n2nc(C(F)(F)F)cc2C(F)(F)F)cc1`, the activity change, negative = inhibition was -80% (active). As to `CC1(C)CC1C(=O)N/C(=C\CCCCSCC(N)C(=O)O)C(=O)O` (stereo unspecified), the activity change, negative = inhibition is 8.4% (inactive). In the case of `OCCn1cc(-c2ccc3c(c2)CC/C3=N\O)c(-c2ccncc2)n1`, the activity change, negative = inhibition was -63.9% (inactive) and -44.3% (inactive).

`CC(=O)OCC(=O)[C@@]1(O)CCC2C3CCC4=CC(=O)CC[C@]4(C)C3[C@@H](O)C[C@@]21C` (stereo partly specified): the activity change, negative = inhibition is -6.4% (inactive) and -14.3% (inactive).

As for `Cc1cc(S(=O)(=O)O)c2c(C)ccc(C(C)C)cc1-2`, the activity change, negative = inhibition is 0.707% (inactive). Take `Cc1ccccc1N=Nc1ccc(NC(=O)c2ccnn2C)c(C)c1`: the activity change, negative = inhibition was -4.39% (inactive). With `CC(=O)O[C@H]1C[C@@H](OC(C)=O)C(C)(C)C2C[C@@H](O)[C@]3(C)C(CC[C@@]4(C)[C@H](c5ccoc5)OC(=O)[C@H]5O[C@]543)[C@]21C` (stereo partly specified), the activity change, negative = inhibition is 5.63% (inactive). Regarding `CN(C)Cc1cccc(N=C(c2ccccc2)c2c(O)[nH]c3cc(C(N)=O)ccc23)c1`, the activity change, negative = inhibition is 9.28% (inactive) and -68.3% (inactive).

With `O=C(Cc1ccccc1)Nc1nc2ccc(Cl)cc2c2nc(-c3ccco3)nn12`, the activity change, negative = inhibition is 2.82% (inactive) and 3.45% (inactive). On to `COc1cc(N)c(Cl)cc1C(=O)N[C@@H]1CCN(CCCOc2ccc(F)cc2)C[C@@H]1OC`, for which the activity change, negative = inhibition is 6.27% (inactive).

As for `CC(=O)O[C@H]1C(=O)[C@@]2(C)C([C@H](OC(=O)c3ccccc3)[C@]3(O)C[C@H](OC(=O)[C@H](O)[C@@H](NC(=O)c4ccccc4)c4ccccc4)C(C)=C1C3(C)C)[C@]1(OC(C)=O)CO[C@@H]1C[C@@H]2O` (stereo partly specified), the activity change, negative = inhibition is -86.6% (active) and -77.4% (active).

As for `CC(=O)OC(C)(C)[C@@H]1Cc2cc3ccc(=O)oc3cc2O1`, the activity change, negative = inhibition is -5.08% (inactive). Next, `Cc1ccc([N+](=O)[O-])cc1S(=O)(=O)N(C)/N=C/c1cnc2ccc(Br)cn12`: -80.3% (active); `CC(=O)c1cc2ccccc2oc1=O`: -2.07% (inactive); `CCCCCCCCCCCCN1CCCCCC1=O`: 10.1% (inactive). Consider `CC(=O)Nc1nc(C)c(-c2ccc(Cl)c(S(=O)(=O)NCCO)c2)s1`, for which the activity change, negative = inhibition was -78.9% (active). With `CN1CCN(C2CCN(C(=O)Nc3cc(Oc4ccc(NC(=O)C5(C(=O)Nc6ccc(F)cc6)CC5)c(F)c4)ccn3)CC2)CC1` the figure was -66.6% (inactive); with `O=C1CC[C@@H](C(=O)O)N1`, 4.43% (inactive); with `NC(=O)CCCCn1ccc(NC(N)=NCC(F)(F)F)n1`, 4.57% (inactive) and 3.01% (inactive). Regarding `CCC1OC(=O)[C@H](C)C(=O)[C@H](C)[C@@H](OC2O[C@H](C)C[C@H](N(C)C)[C@H]2O)[C@](C)(OC)C[C@@H](C)C(=O)[C@H](C)[C@H]2N(CCCCn3cnc(-c4cccnc4)c3)C(=O)O[C@@]12C` (stereo partly specified), the activity change, negative = inhibition is -5.19% (inactive).

On to `Cl/C(=C/n1cncn1)c1ccc(Cl)cc1Cl`, for which the activity change, negative = inhibition was -5.43% (inactive). For `O=C(O)[C@H](Cc1ccc(Nc2nccc3ccncc23)cc1)NC1=C(Br)C(=O)C12CCCCC2`, the activity change, negative = inhibition is -35.7% (inactive). In the case of `O/N=C/c1ccc(-c2ccc(O)c(F)c2)c(Cl)c1O`, the activity change, negative = inhibition was -85.3% (active). As for `CCCC(O)C(CC)CO` (stereo unspecified), the activity change, negative = inhibition was 5.56% (inactive). Consider `Cc1ccc(O)c(N=Nc2ccccc2)n1`, for which the activity change, negative = inhibition was 8.22% (inactive) and 3.77% (inactive).

Turning to `CNc1cc(OC)c(C(=O)NC2CCN(Cc3ccccc3)C2C)cc1Cl` (stereo unspecified), the activity change, negative = inhibition was 3.06% (inactive).

Take `CCCCCCCC(=O)OCC(COC(=O)CCCCCCC)OC(=O)CCCCCCC`: the activity change, negative = inhibition was 13.9% (inactive). For `Nc1ncnc2c1c(-c1cnc3[nH]ccc3c1)nn2C1CCCC1`, the activity change, negative = inhibition is -82.4% (active). With `CC1(C)CC(=O)c2c(C(F)(F)F)nn(-c3ccc(C(N)=O)c(NC4CCC(OC(=O)CN)CC4)c3)c2C1` (stereo unspecified), the activity change, negative = inhibition was -75.4% (active). For the compound `Oc1c(Br)cc(Br)c2cccnc12`, the activity change, negative = inhibition was -63.3% (inactive). As to `COc1cc(Br)c(Nc2nc(-c3c(C)nc4ncccn34)cs2)c(Br)c1`, the activity change, negative = inhibition was 13.9% (inactive). In the case of `CO[C@H]1C[C@H](O[C@H]2[C@H](C)[C@@H](OC3O[C@H](C)C[C@H](N(C)C)[C@H]3OC(C)=O)[C@@H](C)C[C@]3(CO3)C(=O)[C@H](C)[C@@H](OC(C)=O)[C@@H](C)[C@@H](C)OC(=O)[C@@H]2C)O[C@@H](C)[C@@H]1OC(C)=O` (stereo partly specified), the activity change, negative = inhibition was 5.2% (inactive).

For the compound `c1ccc(C(NCCNC(c2ccccc2)c2ccccc2)c2ccccc2)cc1`, the activity change, negative = inhibition is -24.5% (inactive) and -4.76% (inactive).

With `NCC(=O)N1C[C@H](NC(=O)c2ccccc2)C[C@H]1C(=O)O`, the activity change, negative = inhibition is 17.6% (inactive). Regarding `COc1ccc(NC(=O)c2ccc(C(=N)N(C)C)cc2)c(C(=O)Nc2ccc(Cl)cn2)c1`, the activity change, negative = inhibition was -0.285% (inactive). Take `N[C@@H]1CCN(O)C1=O`: the activity change, negative = inhibition is 15% (inactive). As for `CCCCc1oc2ccc(NS(C)(=O)=O)cc2c1C(=O)c1ccc(OCCCN(CCCC)CCCC)cc1`, the activity change, negative = inhibition was -83.6% (active). With `CCOC(=O)C(CCc1ccccc1)NC1CCc2ccccc2N(CC(=O)O)C1=O` (stereo unspecified) the figure was 3.98% (inactive).

With `CS(=O)(=O)c1ccc(Cn2c3c(c4cc(F)cc(F)c42)CCCC3CC(=O)O)cc1` (stereo unspecified), the activity change, negative = inhibition was 1.13% (inactive) and 1.18% (inactive). Take `O=c1c2ccccc2oc2ccccc12`: the activity change, negative = inhibition is 16.7% (inactive). With `CC(C)=CCC[C@](C)(O)[C@H]1CC[C@]2(C)[C@@H]1[C@H](O)C[C@@H]1[C@@]3(C)CC[C@H](O)C(C)(C)[C@@H]3CC[C@]12C` the figure was 27.9% (inactive). In the case of `C=C1C(=O)O[C@@H]2[C@H]3C(C)=CC[C@@]34O[C@@]4(C)CC[C@@H]12`, the activity change, negative = inhibition was 18.9% (inactive).

As to `CCc1cc(-c2n[nH]c(C)c2-c2ccc3c(c2)OCCO3)c(O)cc1O`, the activity change, negative = inhibition was -16.3% (inactive). Take `CC1=CC(=O)CC(C)(C)[C@@]1(O)/C=C/C(C)=C\C(=O)O`: the activity change, negative = inhibition was 0.0395% (inactive).

Consider `COc1cc(OC2CCN(C)CC2)ccc1Nc1ncc2c(n1)n(C1CCCC1)c(=O)n2C`, for which the activity change, negative = inhibition was -32% (inactive). For `NCCCC[C@@H]1NC(=O)[C@@H](Cc2c[nH]c3ccccc23)NC(=O)[C@H](c2ccccc2)NC(=O)[C@@H]2C[C@@H](OC(=O)NCCN)CN2C(=O)[C@H](Cc2ccccc2)NC(=O)[C@H](Cc2ccc(OCc3ccccc3)cc2)NC1=O` (cyclo([Hyp]([CO-Ethylenediamine])[Phg][dW]KY(Bn)F)), the activity change, negative = inhibition was 9.07% (inactive). With `CC12CCC3c4ccc(O)cc4CCC3C1C[C@H](O)[C@@H]2O` (stereo partly specified) the figure was -75.1% (active).

For `COC(=O)C1=C(C)NC(C)=C(C(=O)OCCN2CCN(C(c3ccccc3)c3ccccc3)CC2)C1c1cccc([N+](=O)[O-])c1` (stereo unspecified), the activity change, negative = inhibition is -60.9% (inactive) and -77.5% (active).
